PubChem BioAssay (NCATS)
Inconclusive results are not listed. A number with no mark means an inactive call. Activity calls are given as the source filed them. The call rests on the fitted dose curve; in most records, active means well fitted inhibition curve with a large enough effect; inconclusive means small, poorly fitted or top-dose-only effect; inactive means no such curve, though single readings can be large or run the other way.

target: Retinal dehydrogenase 2 (Homo sapiens) (UniProt O94788); experiment: qHTS for Inhibitors of the Aldehyde Dehydrogenase Family (ALDH1A2) Confirmation screens (AID 2061314); conditions: ALDH1A2 enzyme inhibition qHTS confirmation; series mostly up to 45.9 µM; activity, negative = inhibition: at the top concentration; further: nearly all actives have a fitted effect of over 65% in size; further: potency means the concentration at half of the fitted maximal effect; on activity, negative = inhibition: on the % scale 0 is the no-effect control and ±100 the full control effect

Row | SMILES | Potency | outcome | activity, negative = inhibition
1 | O=C1Nc2ccc(Cl)cc2/C1=C\c1cc(Cl)c(O)c(Cl)c1 | 12.7 µM (active) |  | 
2 | O=C(C1CCN(Cc2ccccc2-c2ccccc2F)CC1)N1CCN(Cc2ccccc2)CC1 |  | inactive | 
3 | O=C(O)CN1C(=O)/C(=C/c2ccc(-c3cccc(Cl)c3)o2)SC1=S | 22.5 µM (active) |  | 
4 | CCOC(=O)c1[nH]c2c(c1C)C(=S)CC(c1ccco1)C2 (centres undefined) | 12.7 µM (active) |  | 
5 | NC(=O)C1CCN(c2nc(-c3ccc4ccccc4c3)cs2)CC1 |  |  | -4.59%
6 | CC(C)CCN(C)Cc1ccc(-c2ccccc2)cc1 |  |  | -16.9% [at 86.5 µM]
7 | Cc1nc(C(C)Nc2ncnc3ccc(-c4ccc5c(c4)OCO5)cc23)cs1 (centres undefined) |  |  | -16.5%
8 | CC(=O)c1c(C)n(-c2ccc(Cl)cc2)c2ccc(OC(=O)COc3ccccc3)cc12 |  |  | -10.2%
9 | COc1ccc(C2Nc3ccccc3C(=O)N2Cc2ccco2)cc1COc1ccc(N)cc1 (centres undefined) | 4.49 µM (active) |  | 
10 | CN1CCN(c2ccc(NC(=O)CN(C)Cc3c(O)ccc4ccccc34)cc2)CC1 | 7.12 µM (active) |  | 
11 | Cc1ccc(-c2cc(C(=O)NCc3cccc(F)c3)nn3cnnc23)cc1 |  |  | -16.3%
12 | CC(=O)c1c(C)n(-c2ccc(C)cc2)c2ccc(OC(=O)COc3ccccc3)cc12 |  |  | -10.9%
13 | O=C1Nc2cc(Cl)ccc2/C1=C\c1cc(Cl)c(O)c(Cl)c1 | 25.2 µM (active) |  | 
14 | CC(C)(C)c1ccc(S(=O)(=O)c2cnc(SCC(=O)Nc3ccc(F)c(Cl)c3)[nH]c2=O)cc1 | 14.2 µM (active) |  | 
15 | COc1cccc(CNC(=O)c2ccc3c(c2)sc2nc(-c4ccccc4)cn23)c1OC |  |  | -10.9%
16 | Cc1oc(-c2ccccc2F)nc1CS(=O)(=O)CC(=O)N1CCN(c2cccc(C(F)(F)F)c2)CC1 |  |  | -16.1%
17 | COc1ccc(C(=O)N(Cc2ccco2)Cc2ccco2)c(O)c1 | 17.9 µM (active) |  | 
18 | CCOC(=O)C1CCN(C(=O)C(C)(C)NC(=O)Nc2ccc(N(C)C)cc2)CC1 | 12.7 µM (active) |  | 
19 | CC(=O)Nc1sc2c(c1-c1csc3ccccc13)CCNC2 | 15.9 µM (active) |  | 

Row | SMILES | Potency | outcome | activity, negative = inhibition
20 | COc1ccc(C2=NN(CC(=O)NCCc3ccc(OC)c(OC)c3)C(=O)CC2)cc1 |  |  | -2.35%
21 | Cc1cc(C)cc(-c2ccccc2C=O)c1 |  |  | -4.18% [at 86.5 µM]
22 | CC(=O)N1CCN(c2ccc(NCc3ccc4c(c3)OCO4)cc2)CC1 | 8.96 µM (active) |  | 
23 | CN(C)c1cccc(-c2cnc(N3CCC(c4ncc[nH]4)CC3)s2)c1 |  |  | -147%
24 | O=C(Cc1ccc(F)cc1)Nc1cccc(-c2nc3cccnc3s2)c1 |  |  | -10.5%
25 | Cc1sc(NC(=O)Cc2ccc3c(c2)OCO3)nc1-c1ccc2c(c1)CCN2 | 4 µM (active) |  | 
26 | O=C1Cc2cc(S(=O)(=O)N3CCN(c4ccc(F)cc4)CC3)ccc2N1 |  |  | -14.8% [at 86.5 µM]
27 | COc1ccc(C2=Nn3c(nnc3-c3ccccc3OC)SC2)cc1OC1CCCC1 | 6.34 µM (active) |  | 
28 | O=C(O)c1ccc2c(c1)C(=O)N(CCc1ccc(O)cc1)C2=O |  |  | -9.92%
29 | Cc1ccc(CCN2C(=O)c3ccc(C(=O)O)cc3C2=O)cc1 |  |  | 0.817%
30 | CN(C)c1ccc(-c2cc[nH]c(=O)c2N)cc1 | 0.225 µM (active) |  | 
31 | COc1cc(NS(=O)(=O)c2cccc([N+](=O)[O-])c2)c2ncccc2c1 | 3.18 µM (active) |  | 
32 | CCN(CC)CC(=O)c1c(C)n(C)c2ccc(OC)cc12 |  |  | -10.6%
33 | CCC(=O)Nc1ccc(S(=O)(=O)NCc2ccc3c(c2)CCN3C(=O)c2ccc(C)cc2)cc1 |  | inactive | 
34 | Cc1ccc(S(=O)(=O)Nc2cnccc2C(=O)Nc2nc(C(=O)O)cs2)cc1 |  |  | -29.5%
35 | O=C1Cc2cc(S(=O)(=O)N3CCNCC3)ccc2N1 | 17.9 µM (active) |  | 
36 | Cc1cc(C)nc(NC(=S)N2CCN(c3ccc4cn(C)nc4c3)CC2)c1 | 12.7 µM (active) |  | 
37 | Cc1ccc(-c2ccccc2C=O)c(C)c1 |  |  | -0.267% [at 99.6 µM]
38 | O=S1(=O)N=C(Oc2cccc3ccccc23)c2ccccc21 | 12.7 µM (active) |  | 

target: Retinaldehyde dehydrogenase 3 (Homo sapiens) (UniProt P47895); experiment: qHTS for Inhibitors of the Aldehyde Dehydrogenase Family (ALDH1A3) Primary screen (AID 2061315); conditions: ALDH inhibition qHTS; series mostly up to 56 µM; activity change, negative = inhibition: at the top concentration;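 further: plate controls were DMSO vehicle for no effect and reference inhibitor for full effect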

Row | SMILES | activity change, negative = inhibition
39 | O=C1Nc2ccc(Cl)cc2/C1=C\c1cc(Cl)c(O)c(Cl)c1 | 31.5%
40 | O=C(O)CN1C(=O)/C(=C/c2ccc(-c3cccc(Cl)c3)o2)SC1=S | 4.02%
41 | CCOC(=O)c1[nH]c2c(c1C)C(=S)CC(c1ccco1)C2 (centres undefined) | -26.9%
42 | NC(=O)C1CCN(c2nc(-c3ccc4ccccc4c3)cs2)CC1 | 10.2%
43 | Cc1nc(C(C)Nc2ncnc3ccc(-c4ccc5c(c4)OCO5)cc23)cs1 (centres undefined) | -14.8%
44 | COc1ccc(C2Nc3ccccc3C(=O)N2Cc2ccco2)cc1COc1ccc(N)cc1 (centres undefined) | -4.24%
45 | CN1CCN(c2ccc(NC(=O)CN(C)Cc3c(O)ccc4ccccc34)cc2)CC1 | -13.2%
46 | O=C1Nc2cc(Cl)ccc2/C1=C\c1cc(Cl)c(O)c(Cl)c1 | 31.1%
47 | CC(C)(C)c1ccc(S(=O)(=O)c2cnc(SCC(=O)Nc3ccc(F)c(Cl)c3)[nH]c2=O)cc1 | -10.7%
48 | COc1ccc(C(=O)N(Cc2ccco2)Cc2ccco2)c(O)c1 | 5.35%
49 | CC(=O)Nc1sc2c(c1-c1csc3ccccc13)CCNC2 | -4.96%
50 | CN(C)c1cccc(-c2cnc(N3CCC(c4ncc[nH]4)CC3)s2)c1 | 0.777%
51 | Cc1sc(NC(=O)Cc2ccc3c(c2)OCO3)nc1-c1ccc2c(c1)CCN2 | -8.22%
52 | O=C1Cc2cc(S(=O)(=O)N3CCN(c4ccc(F)cc4)CC3)ccc2N1 | 12.4% [at 114 µM]
53 | COc1ccc(C2=Nn3c(nnc3-c3ccccc3OC)SC2)cc1OC1CCCC1 | 22%
54 | O=C(O)c1ccc2c(c1)C(=O)N(CCc1ccc(O)cc1)C2=O | -3.4%
55 | Cc1ccc(CCN2C(=O)c3ccc(C(=O)O)cc3C2=O)cc1 | 3.24%
56 | CN(C)c1ccc(-c2cc[nH]c(=O)c2N)cc1 | -21.1%
57 | Cc1ccc(S(=O)(=O)Nc2cnccc2C(=O)Nc2nc(C(=O)O)cs2)cc1 | -7.81%
58 | O=C1Cc2cc(S(=O)(=O)N3CCNCC3)ccc2N1 | -6.61%
59 | Cc1cc(C)nc(NC(=S)N2CCN(c3ccc4cn(C)nc4c3)CC2)c1 | -20.2%
